Reference: paper PMC4336329 (PLoS ONE, 2015)
The campaign covered roughly 310,000 compounds. About 14,000 (4.5%) showed an effect of 50% or more. Effects have a minus sign here. Only a selection was taken, and strong results are over-represented in it overall.

What follows are molecules tested against human ether-à-go-go-related gene (hERG) potassium channel (human, UniProt Q12809) (assay: primary screen, population patch clamp on CHO cells stably expressing hERG; higher = less effect of the substance).
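Also: peak tail current of the secondary pulse compared with the same well before compound.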

Sequence of human ether-à-go-go-related gene (hERG) potassium channel (Q12809 whole entry, looked up): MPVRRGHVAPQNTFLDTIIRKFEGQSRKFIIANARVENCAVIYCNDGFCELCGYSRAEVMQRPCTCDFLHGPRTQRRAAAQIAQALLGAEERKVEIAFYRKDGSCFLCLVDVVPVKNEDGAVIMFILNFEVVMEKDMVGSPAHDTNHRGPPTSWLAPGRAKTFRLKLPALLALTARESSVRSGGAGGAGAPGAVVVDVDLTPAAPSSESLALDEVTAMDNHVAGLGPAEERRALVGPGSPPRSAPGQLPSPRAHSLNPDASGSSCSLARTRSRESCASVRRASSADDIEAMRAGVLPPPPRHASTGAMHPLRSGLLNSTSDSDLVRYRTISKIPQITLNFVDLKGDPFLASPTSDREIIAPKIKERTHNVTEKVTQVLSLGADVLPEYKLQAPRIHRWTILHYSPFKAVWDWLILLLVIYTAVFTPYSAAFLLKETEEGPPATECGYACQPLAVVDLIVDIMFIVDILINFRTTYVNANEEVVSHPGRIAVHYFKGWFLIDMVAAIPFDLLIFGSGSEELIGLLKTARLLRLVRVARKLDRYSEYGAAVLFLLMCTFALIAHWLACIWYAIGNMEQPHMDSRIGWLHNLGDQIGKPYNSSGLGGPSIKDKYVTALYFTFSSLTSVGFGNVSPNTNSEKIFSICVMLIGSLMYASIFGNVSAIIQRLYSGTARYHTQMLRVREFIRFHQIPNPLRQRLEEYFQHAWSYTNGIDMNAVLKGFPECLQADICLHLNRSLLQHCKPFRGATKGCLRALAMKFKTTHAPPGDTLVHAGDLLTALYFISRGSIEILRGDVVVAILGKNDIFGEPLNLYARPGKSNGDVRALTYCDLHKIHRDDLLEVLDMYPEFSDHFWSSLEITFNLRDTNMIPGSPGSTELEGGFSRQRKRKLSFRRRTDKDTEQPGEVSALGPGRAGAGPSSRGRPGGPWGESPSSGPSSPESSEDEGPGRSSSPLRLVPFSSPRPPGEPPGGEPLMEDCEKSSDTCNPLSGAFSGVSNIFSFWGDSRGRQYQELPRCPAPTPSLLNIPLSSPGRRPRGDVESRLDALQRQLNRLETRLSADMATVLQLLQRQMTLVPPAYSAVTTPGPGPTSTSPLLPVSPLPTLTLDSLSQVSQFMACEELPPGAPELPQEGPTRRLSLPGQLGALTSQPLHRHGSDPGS

| SMILES | hERG current change (%, negative = inhibition) at 10uM [%] |
| --- | --- |
| CC(=O)c1c(C)[nH]c(C(=O)COC(=O)CNS(=O)(=O)c2ccccc2)c1C | -2.66 |
| COc1cccc(Cn2c(=O)oc3ccccc32)c1 | 4.3 |
| COc1ccccc1Nc1nc(N)nc(CSC(=S)N2CCOCC2)n1 | -9.92 |
| COC(=O)c1ccc(NC(=O)CN2CCN(S(=O)(=O)c3ccc(Br)cc3)CC2)cc1 | -31.4 |
| Cc1nc(N/N=C/c2ccc(Br)cc2)cc(N2CCOCC2)n1 | -0.525 |
| CCCN1C2CCCC1CC(NC(=O)c1ccc(F)cc1)C2 (stereo not drawn) | -55.3 |
| C=CCN(CC=C)CC(O)CN(c1cc([N+](=O)[O-])ccc1OC)S(=O)(=O)c1ccccc1 (stereo not drawn) | -10.7 |
| CNC(=O)OCc1cccc(COC(=O)NC)n1.Cl | 27.2 |
| O=C(CC1SC(=O)N(Cc2ccccc2Cl)C1=O)Nc1nccs1 (stereo not drawn) | -5.31 |
| C/C(=N\NC(=O)c1ccccc1O)C1CC1 | -62.2 |
| CC(OC(=O)CNC(=O)COc1ccccc1)C(=O)N(C)Cc1ccccc1 (stereo not drawn) | 5.07 |
| CC(Cc1ccccc1Sc1ccc(O)cc1)N(C)C.CCO.Cl (stereo not drawn) | -69.5 |
| COc1ccc(-c2ccc(C(=O)C3CC3)cc2)cc1 | 14.7 |
| COc1cc(C)c(NC(=S)Nc2ccc(Cl)c(Cl)c2)cc1OC | 5.06 |
| Cn1nc(-c2ccccc2)c(CSc2ccccc2Cl)c1Cl | 6.46 |
| COc1cccc(OC)c1NC(=O)CN1CCC(NC(=O)c2cccc(F)c2)CC1 | 1.5 |
| CC1CCCCN1CC(O)COc1ccc(OCC(O)CN2CCCCC2C)cc1 (stereo not drawn) | 16.4 |
| C=CCN=C(C)C1=C(O)CCC1=O | 16.5 |
| CC(NC(=O)C(C)(C)C)C(c1cccs1)N1CCN(Cc2ccccc2)CC1 (stereo not drawn) | -14.3 |
| CCc1ccc(NC(=O)c2ccccc2Br)cc1 | -11.2 |
| O=C(CCC(=O)Nc1ccccc1)N/N=C/C=C/c1ccccc1 | 32.1 |
| Cc1ccccc1OCC(O)CN1CCN(c2ccc(Cl)cc2)CC1 (stereo not drawn) | -66.3 |
| CS(=O)(=O)N1CCN(C(=O)Cc2ccc(Br)cc2)CC1 | -1.44 |

| SMILES | hERG current change (%, negative = inhibition) at 10uM [%] |
| --- | --- |
| CCOc1ccccc1-c1cc(C(=O)N/N=C/c2cccnc2)c2ccccc2n1 | -6.35 |
| O=C(NCc1ccc(F)cc1)C1CCCN(c2cnccn2)C1 (stereo not drawn) | -65 |
| [O-]/[N+](=C\c1ccccc1)c1ccc(Br)cc1 | -0.595 |
| CN(C)C(=O)CSc1nc(-c2ccccc2)nc2c1CCCC2 | -5.09 |
| CNC(=S)Nc1cccc(S(=O)(=O)NC2=NCCC2)c1 | -7.6 |
| CCCN(CCC)CC(O)COc1ccccc1C(=O)Nc1ccccc1.Cl (stereo not drawn) | -68.2 |
| Cc1nonc1CC(=O)NC1CC(C)(C)Cc2c1cnn2-c1ccc(F)cc1 (stereo not drawn) | -15.7 |
| Cc1ccc(C(=O)N/C(=C/C=C/c2ccccc2)C(=O)NCc2ccco2)cc1 | -28.9 |
| CC(C)C(=O)c1cn(CC(=O)NCc2ccc3c(c2)OCO3)c2ccccc12 | 16 |
| CCN(CC)c1ccc(NC(=O)CSc2nnc(N)s2)cc1C | 2.78 |
| C/C(=N\NC(N)=S)C1(C)CCCCC1 | 9.27 |
| CCOC(=O)C1(CCCc2ccccc2)CCN(Cc2cnn(C)c2)CC1 | -71.6 |
| COc1cccc(C(=O)C2=NN(C(C)=O)CC2c2ccco2)c1 (stereo not drawn) | -15.8 |
| O=C(/C=C/c1ccccc1)NC(=S)NNC(=O)Cc1cccs1 | 22.5 |
| COc1c(C)cccc1C(=O)Nc1cc(Cl)ccc1N1CCOCC1 | 7.1 |
| CCOc1ccc(CN(CCO)CCO)cc1[N+](=O)[O-].Cl | -62.9 |
| COc1ccc(NS(=O)(=O)c2ccc(O)c(C(=O)OCC(=O)N3CCCCC3)c2)cc1 | -7.02 |
| CCOc1ccccc1NC(=O)c1cccc2c1C(=O)N(C1CCCCC1)C2 | 9.57 |
| Cc1c(-c2ccccc2)c(=O)oc2ccc(O)cc12 | 13.8 |
| Nc1c(Cl)c(Cl)nc(C(=O)OCC(=O)N2CCCC2=O)c1Cl | -22.5 |
| OC1COC(OCC2OC(OCc3ccccc3)C(O)C(O)C2O)C(O)C1O (stereo not drawn) | -11.1 |
| COc1cc2c(cc1NC(=O)c1cc(-c3cccnc3)nc3ccc(C)cc13)oc1ccccc12 | 8.86 |
